From the supplement of paper PMC10849652 come the findings set out here.

Targets with a hit are over-represented here; the source holds about 8,800 in all. About 0.5% of all pairs of compound and target were hits. Unmarked numbers belong to inactive results.

Chain of UniProt O14880 (O14880 whole entry, looked up): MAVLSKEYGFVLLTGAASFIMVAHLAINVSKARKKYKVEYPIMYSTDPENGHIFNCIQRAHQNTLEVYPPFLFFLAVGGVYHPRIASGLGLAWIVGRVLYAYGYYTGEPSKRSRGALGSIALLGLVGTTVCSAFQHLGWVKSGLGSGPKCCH
Chain of UniProt Q12851 (Q12851 whole entry, looked up): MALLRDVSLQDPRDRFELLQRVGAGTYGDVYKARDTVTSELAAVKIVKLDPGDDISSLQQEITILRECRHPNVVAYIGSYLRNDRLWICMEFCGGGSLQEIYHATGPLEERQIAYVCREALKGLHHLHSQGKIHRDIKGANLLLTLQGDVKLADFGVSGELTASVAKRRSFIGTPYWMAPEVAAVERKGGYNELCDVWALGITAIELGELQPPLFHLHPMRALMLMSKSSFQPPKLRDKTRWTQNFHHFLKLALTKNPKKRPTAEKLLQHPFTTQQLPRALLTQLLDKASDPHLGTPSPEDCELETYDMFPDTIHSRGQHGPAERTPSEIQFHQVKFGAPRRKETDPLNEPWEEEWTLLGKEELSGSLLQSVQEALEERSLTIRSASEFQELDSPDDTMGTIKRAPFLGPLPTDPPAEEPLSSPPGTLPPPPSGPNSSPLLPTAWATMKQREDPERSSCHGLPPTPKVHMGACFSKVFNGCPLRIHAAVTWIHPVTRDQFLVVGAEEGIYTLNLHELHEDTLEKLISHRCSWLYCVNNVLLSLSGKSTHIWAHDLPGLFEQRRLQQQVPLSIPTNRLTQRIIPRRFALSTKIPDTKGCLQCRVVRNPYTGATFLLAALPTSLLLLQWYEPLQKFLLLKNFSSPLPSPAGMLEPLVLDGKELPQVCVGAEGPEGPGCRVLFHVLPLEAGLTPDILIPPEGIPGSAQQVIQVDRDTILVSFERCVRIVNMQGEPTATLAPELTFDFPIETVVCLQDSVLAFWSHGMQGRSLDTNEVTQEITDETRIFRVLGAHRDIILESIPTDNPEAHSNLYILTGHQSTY
Chain of UniProt P53667 (P53667 whole entry, looked up): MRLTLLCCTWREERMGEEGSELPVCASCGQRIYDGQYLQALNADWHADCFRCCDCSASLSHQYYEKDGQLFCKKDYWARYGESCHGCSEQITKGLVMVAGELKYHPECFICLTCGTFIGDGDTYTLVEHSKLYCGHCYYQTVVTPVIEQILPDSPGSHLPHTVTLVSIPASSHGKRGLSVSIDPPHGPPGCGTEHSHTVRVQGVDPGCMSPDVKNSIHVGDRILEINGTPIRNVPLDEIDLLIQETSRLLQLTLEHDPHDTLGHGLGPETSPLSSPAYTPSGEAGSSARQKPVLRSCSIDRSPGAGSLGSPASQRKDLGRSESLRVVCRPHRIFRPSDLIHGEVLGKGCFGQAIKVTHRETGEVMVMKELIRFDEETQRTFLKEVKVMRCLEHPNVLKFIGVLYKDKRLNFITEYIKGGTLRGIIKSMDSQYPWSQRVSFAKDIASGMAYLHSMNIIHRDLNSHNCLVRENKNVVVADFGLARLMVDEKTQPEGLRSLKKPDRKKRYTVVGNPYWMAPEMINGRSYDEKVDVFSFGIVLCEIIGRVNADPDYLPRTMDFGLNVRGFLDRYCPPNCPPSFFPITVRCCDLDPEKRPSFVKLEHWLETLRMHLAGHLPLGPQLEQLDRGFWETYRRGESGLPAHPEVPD
Chain of UniProt Q16644 (Q16644 whole entry, looked up): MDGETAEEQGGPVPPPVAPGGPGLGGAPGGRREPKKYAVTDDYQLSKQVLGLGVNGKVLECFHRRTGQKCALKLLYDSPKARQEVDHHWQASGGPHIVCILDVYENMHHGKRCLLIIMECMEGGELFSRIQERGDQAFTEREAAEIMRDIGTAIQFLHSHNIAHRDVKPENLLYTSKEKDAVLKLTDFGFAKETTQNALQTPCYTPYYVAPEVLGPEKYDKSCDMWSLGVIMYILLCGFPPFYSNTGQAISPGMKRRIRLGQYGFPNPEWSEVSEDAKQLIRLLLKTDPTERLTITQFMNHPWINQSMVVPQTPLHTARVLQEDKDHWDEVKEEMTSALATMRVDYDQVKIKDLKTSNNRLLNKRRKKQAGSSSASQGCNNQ
Chain of UniProt Q71SY5 (Q71SY5 whole entry, looked up): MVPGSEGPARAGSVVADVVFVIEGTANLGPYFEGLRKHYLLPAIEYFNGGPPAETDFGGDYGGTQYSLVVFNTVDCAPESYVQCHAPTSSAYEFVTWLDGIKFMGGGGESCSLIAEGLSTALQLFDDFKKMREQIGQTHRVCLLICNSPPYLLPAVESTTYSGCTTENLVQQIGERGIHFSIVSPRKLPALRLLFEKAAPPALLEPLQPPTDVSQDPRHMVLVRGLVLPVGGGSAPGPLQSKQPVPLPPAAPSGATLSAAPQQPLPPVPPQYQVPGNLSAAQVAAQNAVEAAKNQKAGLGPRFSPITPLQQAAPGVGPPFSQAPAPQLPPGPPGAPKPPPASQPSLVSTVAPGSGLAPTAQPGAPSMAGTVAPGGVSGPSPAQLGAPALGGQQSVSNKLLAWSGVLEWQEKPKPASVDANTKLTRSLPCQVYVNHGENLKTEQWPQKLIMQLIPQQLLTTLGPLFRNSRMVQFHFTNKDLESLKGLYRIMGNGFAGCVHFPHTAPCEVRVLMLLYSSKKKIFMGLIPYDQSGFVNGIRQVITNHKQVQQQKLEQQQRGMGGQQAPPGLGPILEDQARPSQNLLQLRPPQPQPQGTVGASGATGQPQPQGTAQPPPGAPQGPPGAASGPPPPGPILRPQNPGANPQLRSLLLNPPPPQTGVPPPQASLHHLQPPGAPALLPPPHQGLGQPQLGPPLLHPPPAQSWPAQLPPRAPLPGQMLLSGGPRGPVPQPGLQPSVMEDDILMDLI
Chain of UniProt P08473 (P08473 whole entry, looked up): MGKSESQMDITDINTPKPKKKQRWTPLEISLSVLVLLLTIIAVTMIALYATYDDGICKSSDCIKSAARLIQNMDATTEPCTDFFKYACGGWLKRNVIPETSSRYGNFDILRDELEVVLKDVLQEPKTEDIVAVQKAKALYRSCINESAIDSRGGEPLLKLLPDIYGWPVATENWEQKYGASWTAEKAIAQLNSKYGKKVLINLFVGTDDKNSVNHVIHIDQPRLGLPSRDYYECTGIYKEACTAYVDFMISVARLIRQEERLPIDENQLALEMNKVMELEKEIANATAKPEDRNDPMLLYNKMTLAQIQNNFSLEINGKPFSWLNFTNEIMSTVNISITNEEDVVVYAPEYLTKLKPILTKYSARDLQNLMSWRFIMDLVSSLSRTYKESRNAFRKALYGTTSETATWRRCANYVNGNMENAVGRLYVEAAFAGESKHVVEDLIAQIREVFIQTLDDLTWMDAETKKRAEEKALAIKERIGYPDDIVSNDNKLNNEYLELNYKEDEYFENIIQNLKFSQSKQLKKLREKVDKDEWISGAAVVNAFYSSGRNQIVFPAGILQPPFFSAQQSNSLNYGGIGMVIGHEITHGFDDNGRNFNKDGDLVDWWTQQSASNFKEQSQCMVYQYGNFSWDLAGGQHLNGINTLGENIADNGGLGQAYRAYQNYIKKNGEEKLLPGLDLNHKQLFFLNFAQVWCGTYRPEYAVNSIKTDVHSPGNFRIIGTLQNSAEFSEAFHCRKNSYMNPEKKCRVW
Chain of UniProt Q9Y4K4 (Q9Y4K4 whole entry, looked up): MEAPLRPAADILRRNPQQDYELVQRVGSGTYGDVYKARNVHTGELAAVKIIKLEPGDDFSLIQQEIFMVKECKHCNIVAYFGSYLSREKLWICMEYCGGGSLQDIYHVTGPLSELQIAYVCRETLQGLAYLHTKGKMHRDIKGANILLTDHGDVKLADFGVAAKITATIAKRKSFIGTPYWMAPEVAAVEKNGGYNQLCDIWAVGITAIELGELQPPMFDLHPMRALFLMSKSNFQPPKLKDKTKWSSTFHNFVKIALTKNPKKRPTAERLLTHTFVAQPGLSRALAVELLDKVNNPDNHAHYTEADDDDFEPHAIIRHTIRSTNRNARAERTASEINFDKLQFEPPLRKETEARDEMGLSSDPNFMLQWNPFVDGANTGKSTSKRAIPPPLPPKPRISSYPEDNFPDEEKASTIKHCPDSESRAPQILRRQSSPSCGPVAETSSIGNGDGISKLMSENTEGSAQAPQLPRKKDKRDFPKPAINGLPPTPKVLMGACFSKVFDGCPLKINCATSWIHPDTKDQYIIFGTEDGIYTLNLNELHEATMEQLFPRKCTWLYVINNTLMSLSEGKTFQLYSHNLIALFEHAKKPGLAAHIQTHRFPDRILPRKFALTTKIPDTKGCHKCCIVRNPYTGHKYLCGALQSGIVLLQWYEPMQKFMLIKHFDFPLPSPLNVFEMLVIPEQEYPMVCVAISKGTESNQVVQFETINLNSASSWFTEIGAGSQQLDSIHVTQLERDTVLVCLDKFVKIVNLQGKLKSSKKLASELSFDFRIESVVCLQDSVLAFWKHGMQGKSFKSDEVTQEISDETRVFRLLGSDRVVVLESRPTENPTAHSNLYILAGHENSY
Chain of UniProt Q8N5G2 (Q8N5G2 whole entry, looked up): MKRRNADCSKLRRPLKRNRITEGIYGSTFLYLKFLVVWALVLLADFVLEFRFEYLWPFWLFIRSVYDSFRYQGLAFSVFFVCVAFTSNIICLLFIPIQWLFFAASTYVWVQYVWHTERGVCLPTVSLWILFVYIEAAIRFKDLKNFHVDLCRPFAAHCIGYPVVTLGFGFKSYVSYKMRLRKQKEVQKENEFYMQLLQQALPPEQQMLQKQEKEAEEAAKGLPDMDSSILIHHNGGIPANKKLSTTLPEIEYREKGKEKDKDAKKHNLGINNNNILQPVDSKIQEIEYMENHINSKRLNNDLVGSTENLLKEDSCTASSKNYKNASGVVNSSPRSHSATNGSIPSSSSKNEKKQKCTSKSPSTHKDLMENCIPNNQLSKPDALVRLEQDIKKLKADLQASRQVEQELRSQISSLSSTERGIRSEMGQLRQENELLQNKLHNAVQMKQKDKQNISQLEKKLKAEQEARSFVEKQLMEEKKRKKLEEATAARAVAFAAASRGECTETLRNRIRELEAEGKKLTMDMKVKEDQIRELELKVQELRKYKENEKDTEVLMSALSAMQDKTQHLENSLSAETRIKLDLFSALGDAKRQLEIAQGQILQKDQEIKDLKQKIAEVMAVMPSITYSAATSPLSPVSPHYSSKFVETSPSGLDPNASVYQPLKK

Compound in the test: CC1=C(C2=C(C=C1)C(=O)C3=CC=CC=C3N2CCCN)C
The test can be described thus: log2 fold change, soluble protein after heating vs DMSO (PISA); higher = thermal stabilisation; K562 lysate, 10 uM; active = over 0.2 and 3.5 SD of the protein, either way, in both replicates (recomputed). Summed up: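 Soluble protein was defined as the supernatant remaining after 21,000xg for 90 min, following pooling of heated aliquots and adjustment to 0.5% NP-40 at 4°C. Before that, crude K562 extract at 1 mg/mL protein in PBS pH 7.4 with 1 mM MgCl2 was treated with 10 μM compound for 30 min and heated for 3 min across 48°C-58°C. Quantification used TMTpro 16plex LC-MS/MS with channel sums equalised, and values are log-two fold changes in thermal stability relative to solvent controls from duplicates.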
For the target MCMBP isoform 2 (UniProt Q9BTE3), the log2 fold change is -0.05. The result for MAP4K5 (UniProt Q9Y4K4) reads 0.009; that for MACO1 (UniProt Q8N5G2), -0.043. Under KLHL12 isoform 2 (UniProt Q53G59) stands -0.041; under LSS (UniProt P48449), -0.131.

Take KIF4B (UniProt Q2VIQ3): the log2 fold change is -0.018. On to MRPL27 (UniProt Q9P0M9), for which the log2 fold change was -0.195.

On to MED25 isoform 3 (UniProt Q71SY5), for which the log2 fold change is -0.039. Take MAP7D3 (UniProt Q8IWC1): the log2 fold change is 0.009. The result for MITD1 (UniProt Q8WV92) reads -0.071; that for MED14 (UniProt O60244), -0.029. Under LIMK2 isoform 3 (UniProt P53671) stands -0.005; under LAMP1 (UniProt P11279), 0.003. The result for MAPK3 (UniProt P27361) reads -0.006; that for MRPL35 (UniProt Q9NZE8), -0.108. Consider MAN2B2 (UniProt Q9Y2E5), for which the log2 fold change is -0.013. As to MAST2 (UniProt Q6P0Q8), the log2 fold change was -0.157. Under MGST3 (UniProt O14880) stands -0.03; under MAPK14 (UniProt Q16539), -0.026; under LRRC7 (UniProt Q96NW7), 0.041. As for MIF4GD isoform 3 (UniProt A9UHW6), the log2 fold change is -0.049. The result for MME (UniProt P08473) reads -0.23. Consider MAP4K2 (UniProt Q12851), for which the log2 fold change is -0.144. For LIMK1 (UniProt P53667), the log2 fold change is 0.026.

In the case of MCUB (UniProt Q9NWR8), the log2 fold change is -0.219. For the target METTL21A (UniProt Q8WXB1), the log2 fold change was -0.138.

MINDY1 isoform 3 (UniProt Q8N5J2): the log2 fold change was -0.161. As for MAP4 isoform 5 (UniProt P27816), the log2 fold change is 0.019. In the case of MAPKAPK3 (UniProt Q16644), the log2 fold change was -0.027. Consider LPCAT1 (UniProt Q8NF37), for which the log2 fold change was -0.011. In the case of MANEA (UniProt Q5SRI9), the log2 fold change is -0.009. Regarding MRPL30 isoform 2 (UniProt Q8TCC3), the log2 fold change is -0.037. For the target KRIT1 (UniProt O00522), the log2 fold change is -0.075. As for LTN1 isoform 3 (UniProt O94822), the log2 fold change was -0.009. The result for MAPK8 isoform 3 (UniProt P45983) reads -0.017; that for MED10 (UniProt Q9BTT4), -0.025.

Take MAP3K4 (UniProt Q9Y6R4): the log2 fold change was -0.012. For MAP4K4 isoform 6 (UniProt O95819), the log2 fold change is -0.127.
